Drawing on ChEMBL document CHEMBL3433997, “St. Jude Leishmania screening dataset” (2016), this text covers inhibition for 40 molecules.

The target of the assay is Glucose transporter (Leishmania mexicana) (UniProt O61059). In words: ST_JUDE_LEISH: Cytotoxicity at 2uM final concentration against transgenic Leishmania Mexicana promastigotes LmGT2 that are glucose transport deficient and complemented with the L. Mexicana glucose transporter 2. Activity is measured by DNA content using SYBR green in vitro. It counts as functional.
With `CCCCCCCN1CC[C@@H](CCCc2ccnc3ccc(OCC4CCCNC4)cc23)[C@@H](CC)C1` (stereo not given in full), the inhibition came to 1.43%.

On to `CC(C)N1CCN(c2ccc(OCCCN3CCN(c4cccc(Cl)c4Cl)CC3)c(C(F)(F)F)c2)CC1`, for which the inhibition is -0.82%.

As to `O=C(CCc1ccccc1)N[C@H](Cc1c[nH]c2ccccc12)C(=O)N1CCC(NCc2ccc3c(c2)Cc2ccccc2-3)CC1`, the inhibition was found to be 7.1%.

Consider `COc1cc2c(cc1C(F)(F)F)N(C(=O)Nc1ccc(Br)cn1)CC2`, for which the inhibition was -1.31%.

Take `CCOC(=O)c1cc(C(=O)NCCCCN2CCC(c3cn(C)c4ccccc34)CC2)ccc1-c1ccc(C(F)(F)F)cc1`: the inhibition was determined as 1.11%.

Turning to `CCn1c(SC)nnc1C1CCCN(CC(=O)Nc2nc3ccc(OC)cc3s2)C1` (stereo not given), the inhibition is 0.77%.

`CCC(=C(CC)c1ccc(O)c(CNC2CCCCC2)c1)c1ccc(O)c(CNC2CCCCC2)c1`: the inhibition was -1.26%.

`O=c1cc(NCCCNCc2cc(Br)cs2)[nH]c2ccccc12`: the inhibition turned out to be 2.59%.

In the case of `O=C(N[C@H]1CCN(Cc2ccc(OC3CCN(Cc4ccccc4)CC3)c(Br)c2)C1)c1ccc(Cl)c(Cl)c1`, the inhibition was found to be 0.77%.

As for `CC1CC(C)CN(CCCNc2ccc(C(=O)Nc3ccc(C(F)(F)F)cc3)cc2[N+](=O)[O-])C1` (stereo not given), the inhibition came to 1.47%.

Regarding `CC(C)(C)c1cc([N+](=O)[O-])cc(C(=O)Nc2ccccc2C(F)(F)F)c1O`, the inhibition was -1.86%.

Consider `CCN1CCN(CCCCNc2c3ccccc3nc3ccccc23)CC1`, for which the inhibition was found to be 10.7%.

Regarding `O=C(NCC1CC1)C1CCN(C(c2ccccc2)c2cc(F)cc(F)c2)CC1` (stereo not given), the inhibition is -1.03%.

Consider `O=C(Nc1ccc(-c2ccccc2)cc1)Nc1cccc(OCCN2CCCC2)c1`, for which the inhibition stood at 4%.

For `CCC(C(C)C)n1ccc2c3c(N)nc(N)nc3ccc21` (stereo not given), the inhibition came to 66.6%.

Regarding `CN(C)CCOc1cc(NC(=O)Nc2cccc([N+](=O)[O-])c2)ccc1I`, the inhibition is 15.7%.

For `COc1ccc(C2C(C(=O)OC3CCCC3)=C(C)NC3=C2C(=O)CCC3)cc1Br` (stereo not given), the inhibition worked out at 0.31%.

`NC1CCN(Cc2cccc(-c3ccc(-c4nc5ccccc5[nH]4)s3)c2)C1` (stereo not given): the inhibition was found to be 4.58%.

For the molecule `Cc1ccc(-c2nc3cc(C(=O)NC4CCN(Cc5ccccc5)CC4)ccc3[nH]2)cc1`, the inhibition amounted to 0.96%.

In the case of `O=C(COC(=O)c1cccc(S(=O)(=O)N2CCc3ccccc32)c1)NNC(=O)c1cccs1`, the inhibition worked out at 2.91%.

As for `COc1ccc(-c2ccc3c(-c4ccc(F)cc4)cnc(N)c3c2)cn1`, the inhibition is -0.22%.

As for `COc1cc(F)c2nccc([C@@H](O)CN3CCC(NCc4ccc5c(n4)NC(=O)CS5)CC3)c2c1`, the inhibition is -1.38%.

As to `COc1cc(-c2nc(-c3ccccc3)c(-c3ccccc3)[nH]2)ccc1OCCN(C)C`, the inhibition is 0.91%.

Turning to `CN(C)Cc1ccc2cc(NC(=O)c3ccc(-c4ccc(Cl)cc4)cc3)ccc2n1`, the inhibition amounted to 2.79%.

`O=C(N[C@H](Cc1ccc(Cl)cc1)C(=O)N1CCN(c2ccnc3cc(Cl)ccc23)CC1)[C@H]1Cc2ccccc2CN1`: the inhibition is -2.58%.

`Cn1cccc1CCNCc1ccc(-c2cccc(-c3nc4cc(F)ccc4[nH]3)c2)cc1`: the inhibition is 3.01%.

In the case of `Cc1cc([N+](=O)[O-])ccc1NC(=O)Nc1cccc(C(F)(F)F)c1`, the inhibition was 4.81%.

On to `c1ccc2c(c1)CN(Cc1cc3ccccc3[nH]1)CC1(CCN(Cc3c[nH]c4cnccc34)CC1)O2`, for which the inhibition was -0.44%.

For the molecule `Cc1ccc(C)c(CC(=O)N2CCC(n3c(C)nc4ccc(F)cc43)CC2)c1`, the inhibition was determined as 2.07%.

`COc1ccc2c(=NN=Cc3cccnc3)cc(C)[nH]c2c1`: the inhibition amounted to 1.52%.

For `Cc1ccc(C(=O)Nc2ccc(C)c(OC3CCN(Cc4ccco4)C3)c2)cc1` (stereo not given), the inhibition was 7.13%.

As for `COC(=O)c1ccc(Nc2nccc(Nc3ccc(Oc4ccccc4)cc3)n2)cc1`, the inhibition stood at 2.57%.

In the case of `O=C(Nc1c(F)cccc1F)c1cccc(-c2nn3ccccc3c2-c2ccnc(Nc3cccc(-c4cnco4)c3)n2)c1`, the inhibition worked out at 1.5%.

For the molecule `CCN(CC)CCCn1c(N)c(-c2nc3ccccc3[nH]2)c2nc(C#N)c(C#N)nc21`, the inhibition stood at 4.63%.

On to `COc1ccc(-c2ccccc2CNc2nc(NCCc3ccc(O)cc3)nc(N3CCNCC3)n2)cc1`, for which the inhibition came out at 0.12%.

As for `CS(=O)(=O)CCCNCc1ccc(-c2cc3c(Nc4ccc(OCc5ccccc5)cc4)ncnc3cn2)o1`, the inhibition stood at 2.01%.

On to `CC(C)N1CCC(NC(=O)N2CCCN(c3ncnc4cc(-c5ccc(Cl)cc5)sc34)CC2)CC1`, for which the inhibition was -3.09%.

With `O=C(NCC1CCC(C(=O)NC2CCCc3ccccc32)CC1)c1ccc(O)c(-c2ccc(Cl)c(Cl)c2)c1` (stereo not given), the inhibition worked out at 4.27%.

Regarding `O=S(=O)(Nc1cccc(CCN2CCC(N3CCCCC3)CC2)c1)c1ccccc1C(F)(F)F`, the inhibition was -2.06%.

Turning to `Nc1ncc(-c2ccc(NC(=O)Nc3cc(C(F)(F)F)ccc3F)cc2)c(N)n1`, the inhibition came out at 0.6%.
